# The supplement of paper PMC12632987
# B1: GBRAPL2_0_7245 (protein)
# chain: MEELLEKLLSLSLEEAKKKIKELAEKAIKLIKEDPEKGIKEAEKLAEVFAEVLEKRKDEELLKVIEEAIDKIVKEVAKVDPNAAAYIDAIFGSAIMEVEG
# B2: GBRAPL2_0_7252 (protein)
# chain: MEELLKELLSLSLEEAKAAIEKLAEEVIKLIEKDPEKGLKAAEELAEVFAEYLIERKNEELEEAIVKAIDKLVKEVAKVDPNKAAYIDSIIGSAIMEVEG
# B3: GBRAPL2_0_7242 (protein)
# chain: MEELLEELLSLSLEEAKARIRELAEEAIKLLKEDPEEGKKYAEELVEVFAEVLEKTKNEELREVIEEEVDRIVKEAAEIDPNFAAYLASIMGSAIYEVES
# B4: GBRAPL2_0_7251 (protein)
# chain: MEELLEELLSLSLEEAKKKIKELAEKVIKLIKEDPEKGLEEAEKLAKVFAEYLIETKNEELEKVIDEAIDKIVKEVAKIDPNKAAYIDAIIGSAIMEVES
# B5: GBRAPL2_106_7264 (protein)
# chain: EGLEKARKLAKEALEKAKKLPEAFKKGDEEAIDELLELLDELTRLAIELGLDEVAALVADAFDNVFAASEDPETAEEDLEEAIKDLEEALKLIEKKIKEL
# B6: GBRAPL2_0_7244 (protein)
# chain: MEELLKRLLSLSLEEAKKEIKELAEKVIKLIREKPEEGIKAAEELMEVFAEVLVERKDEELEEVVEEAVDAIVEEVAKVDPNAAAYIDAIFGSAIMEVEG
# B7: GBRAPL2_0_7258 (protein)
# chain: LEEILKEMKTLSIEEAAELAKEEAERLVADPSVTPDEFEAAAFAMLEVLAEKVKKEKTEEALEIFDEAVDHFTALAAKIDPLTAAAVATHGGSLIYEIES
# B8: GBRAPL2_0_7263 (protein)
# chain: LEKVLEEMKKLSIEEAKKLAKEYLEKLRDDPSVTPEEFLEAALKILDVLYEKVKKEKTEEALEIFEEFRDFAVELAAKVDPNIAAEVDSYAGSLIMELEE
# B9: GBRAPL2_0_7255 (protein)
# chain: LEEVLKKMKESSIEEAVELAKEEADRLVADPSVTPEEFEEAAVALLEVLAEKAKEEKTEEALELLEEAVDYLTELAKKVDPDVAAFIDTYGGSLLYELEE
# B10: GBRAPL2_0_7253 (protein)
# chain: KEELLEKLLSLSIEEAIKEVKKLAEEVIKYIKEKPEEGLKKAEELAEIFAELIEARKDEKLIKAVEEAIEKIVEEAKKIDPNEAAYIASIIGSALYEVES
# B11: GBRAPL2_0_7249 (protein)
# chain: MEEELKELLSLSTEEAKKKIKEKAKEVIELIKKDPEEGLKAAEELAEIFAEYLEKTKNEELEEVIDEAIDEIVKEVAKVDPNEAAYIDAIIGSAIMEVEG
# B12: GBRAPL2_106_7268 (protein)
# chain: KKLEEILEELEEALELVEELLERAEEKDEELLDETLELLDRVTRLAIEAGLDEVAALVADAANDVFAAEEDPENRKEYLERAKEDLEEAIKLVKEKIKEA
# B13: GBRAPL2_0_7250 (protein)
# chain: MEELLKELLSLSLEEAKKKIKELTEEVIKLIEKDPKKGLEKAIELAEIFAEYLIERKNEELEEVIDEAIDKLVKKVAEVDPNEAAYIDAIIGSAIMEVEG
# B14: GBRAPL2_0_7241 (protein)
# chain: MEELLKRLLSLSLEEAKAEIKRLAEEVIKLIKEDPEKGKKEAEELVEVFAEYLIKSKNEELLEVIEEEVDKIVKEVAKIDPNFAAYLDSIIGSAIAEVES
# B15: GBRAPL2_0_7257 (protein)
# chain: MEEVLKKMKELSIEEAAKLAKEEIEKLVADPSVTVEELEEAIEKLLEVLAEKVKEEKTEEALEILDEFVDYATELAAKVDPNLAAYVASYGGSLLYELEE
# B16: GBRAPL2_0_7246 (protein)
# chain: MEELKKELLSLSLEEAKKKIKELAEKVIKLIKEDPEKGIEEAEKLTEVFAEVLVERKDEELKKVVEEAVEKIVEEVKKVDPKAAAYIDAIYGSALMEVEG
# B17: GBRAPL2_0_7259 (protein)
# chain: LEEVLEEMKELSIEEAAELAKKYVKELVADPSVTPEQFLEAAEALLEVLAEKVKEEKTEEALEIFDEAVDYFTEEAKKIDPETAAAVATYGGSLLYEIES
# B18: GBRAPL2_106_7266 (protein)
# chain: EKLEELKKLLEEALELAKKLPEAFKAGDEEAIDELLDLLDEATRLAIELGLDEVAALVADAFDNVFAASEDPETAEEDFKEAIKNLEEALKLVEEELKKL
# B19: GBRAPL2_128_7270 (protein)
# chain: MKIVELDVNVKDEESYELALEILDEIAKNSSPEVKDLAEAARDLVEEAKKRGFGENVTAVDILSDEDAEELKKIYEELKKKYGEEKVNSVLELEISDVPP
# B20: GBRAPL2_0_7248 (protein)
# chain: MEELLKELLSLSTEERKKKIKELAKEAVKLIKEDPEKGLEAAIELAEVFAKVIEETKNEEIAEVVDEAIDLIVKEAAEVDPNAAAEIASIVGSALLELEM
# B21: GBRAPL2_0_7260 (protein)
# chain: MEEVLEKMKKLSLEEATKLAKEYLEKLRADPNVTKEEFEEAAEKLLEVLAEKAKKEKTEEALELFDEFVDYFTELAKKIDPNLAAYIASYGGSLLYEIES
# B22: GBRAPL2_0_7247 (protein)
# chain: MEELLKELLELSVEEAKKKIKELAKKAVELIKKDPEKGLEEAEKLAEVFAEYLEETKNEELAEAVDEAARLLVEEAEKVDPNAAAYIASEVGSALLDLEM
# B23: GBRAPL2_0_7256 (protein)
# chain: LEEVLEEMKKLSIEEAAKLAKEYAEKLLADPSVTPEEFLEAIEKLLEVLAEKVKEEKTEEALEIFEEAVDYFTALAAKIDPNLAADVATYGGSLLYEIEE
# B24: GBRAPL2_128_7272 (protein)
# chain: MKLVEITINIKDEESYNLAIEILDRIAEKSSPEVADLADAAKDAAEIAAENGYDEKVVVVDVLSEEEAEELKKIYEEIKKELGEEKVKSVVELEITDIEP
# B25: GBRAPL2_128_7271 (protein)
# chain: KKIVEIDVDIKDEESYNLALEILDEISENSSPEVKKLADAAKDLVESAKEEGFGENVTAVDILSDEEAALLQKIYEEIKKKYGKEKVNSVVKLDISDVPP
# B26: GBRAPL2_106_7265 (protein)
# chain: SGLEELLKLLEEALEKAKKLPEAFKKGDEEAVDELLELLDEATRLAIELGLDEVAALVAAAFDDVFAASEDPETAEEDFEEAIEDLEEAKELVEKRLEEE
# B27: GBRAPL2_106_7267 (protein)
# chain: EKLKELLKQLEELAKKIEELLKKADENDEELIDETLELLNEATRQAIEAGLDEVAALLADAFNHVFEAKENPEERKENLEEALKDVKEAIKLVKKKIKEA
# B28: GBRAPL2_106_7269 (protein)
# chain: EELKELLEKLKELKEKIEELLEKAEEKDEELYDETIELADEVTRLAIELGLDEVAALIADAANDIFEALENPEERKEDLEEALEDVEEAIKLVEEEIKKE
# B29: GBRAPL2_0_7262 (protein)
# chain: MEKVLEEMEKLSIEEAAKLAKEYAEKLKADPSVSPEQFEEAVLALLEVLYKKVKKEKTEKALEIFEEAVDYFTELAAEVDPNLAAYVDSYAGSLIMELEE
# B30: GBRAPL2_0_7243 (protein)
# chain: MEELLKELLSLSLEEAKAAIKELAEEAIKLIREDPEKGIKYAEELMEVFAEVLEKRKDEELLKVIEEAVEKIVEEVAKVDPNEAAYIDAIFGSAVMEVEG
# B31: GBRAPL2_0_7254 (protein)
# chain: MEKLLKELLSLSVEEAQKAIKEEAEKVVKYLKEDPEKGLEKAEELAEVFAELLKERKDEKLEETIEEAIDKIVKEAAKIDPNKAAYIAAIIGSALYEVES
# B32: GBRAPL2_0_7261 (protein)
# chain: MEEVLEKMKKLSIEEAAKLAKEYLEKLRNDPSVTPEEFEEAALKILEVLAEKVKKEKTEEALEIFEELVDYATKLAAEIDPNLAAYIDSYGGSLIMELEE
# Target: GABARAPL2, P60520
# Sequence (P60520 whole entry, the tested form may be a part): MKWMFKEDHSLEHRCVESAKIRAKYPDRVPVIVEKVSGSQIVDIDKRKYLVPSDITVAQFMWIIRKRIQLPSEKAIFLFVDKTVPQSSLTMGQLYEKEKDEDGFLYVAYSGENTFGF
# Experiment: median log2 fold change of GCK-ALFA target abundance (FLAG IP / Myc IP barcode read proportion) (log2 ratio); each designed protein is fused to an ALFA-tag nanobody in HEK293 cells to bring the named protein to FLAG-tagged glucokinase (GCK); Myc marks an untargeted standard; higher = target protein stabilised (more abundant)
# Conditions: target protein: 3xFLAG-MCP-GCK-ALFA reporter; HEK293 landing pad (RPLP)
# How it was run: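 Sequencing of reverse-transcribed, amplified circular RNA barcodes from anti-FLAG and anti-Myc immunoprecipitates provided the readout for an ALFA-nanobody-fused binder library recombined into HEK293 landing-pad cells. Those cells were induced with 2 μg mL^−1 doxycycline, transfected with a plasmid expressing a FLAG-tagged target and a Myc-tagged standard, and lysed after 48 h. Target abundance is the per-binder median log2 ratio of FLAG to Myc barcode read proportions. Only barcodes at a proportion of ≥10^−7 in both replicates and binders with ≥3 barcodes per replicate were kept, with a 10^−6 pseudocount added before the two replicates were pooled.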
row,Binder,median log2 fold change
1,B1,0.154
2,B2,0.0463
3,B3,0.159
4,B4,-0.108
5,B5,-0.195
6,B6,-0.291
7,B7,-0.0288
8,B8,0.11
9,B9,-0.088
10,B10,0.152
11,B11,-0.0458
12,B12,-0.012
13,B13,-0.0651
14,B14,0.00211
15,B15,-0.0513
16,B16,0.169

row,Binder,median log2 fold change
1,B17,0.154
2,B18,0.00104
3,B19,-0.268
4,B20,0.0975
5,B21,0.248
6,B22,-0.0333
7,B23,0.0867
8,B24,-0.21
9,B25,-0.852
10,B26,-0.285
11,B27,0.226
12,B28,-0.274
13,B29,0.203
14,B30,0.0124
15,B31,0.0528
16,B32,0.0589
